Test results from the supplement of paper PMC12494721.
Structures can show the parent of a compound that is named as a salt.

Experiments:
Conditions in all cases: incubation time: 27 h, anaerobic, 37 °C;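 for the amine columns active = adjusted P below 0.05 in both replicates with a change the same way and a mean fold change under 0.8 or over 1.25; inactive = the rest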
[1] = tested on: Clostridium sporogenes DSM 1664; experiment: growth (OD595) fold change vs plate DMSO controls (fold change (ratio)); higher = more growth
How it was run: (§1)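 Growth is expressed as the fold change relative to the median of the DMSO control wells on each plate. Cultures in mGAM were grown anaerobically in 96-well plates for 27 h at 37 °C, shaken, and read at 595 nm. Readings were blank-subtracted, corrected for compound background with 20 µM compound solutions in water, and converted to OD with a calibration factor of 5. Fold changes above 1.5 were set to NA, and each value is the mean of 2 biological replicates.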

Escherichia coli IAI1 [2] = experiment: as above
How it was run: as §1

[3] = tested on: Klebsiella aerogenes DSM 30053; experiment: as above
How it was run: as §1

[4] = tested on: Ruminococcus gnavus DSM 108212; experiment: as above
How it was run: as §1

[5] = tested on: Klebsiella aerogenes DSM 30053; experiment: fold change of Histamine concentration vs plate DMSO controls (fold change (ratio)); higher = more amine produced, active = hit call of the paper (significant change in both replicates, either direction)
How it was run: (§2)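 Extracts of whole anaerobic mGAM cultures were analysed for amines by LC–triple-quadrupole MS with dynamic MRM and external calibration curves, with drift corrected within batch. Four gut strains were grown at 37 °C for 27 h in 80 µL wells with compounds at 20 µM final, sweeteners at 50 µM final. Each value expresses fold change over plate DMSO controls. The average of 2 biological replicates is shown.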

[6] = tested on: Clostridium sporogenes DSM 1664; experiment: fold change of Tryptamine concentration vs plate DMSO controls (fold change (ratio)); higher = more amine produced, active = hit call of the paper (significant change in both replicates, either direction)
How it was run: as §2

[7] = tested on: Ruminococcus gnavus DSM 108212; experiment: as above
How it was run: as §2

Escherichia coli IAI1 [8] = experiment: fold change of Putrescine concentration vs plate DMSO controls (fold change (ratio)); higher = more amine produced, active = hit call of the paper (significant change in both replicates, either direction)
How it was run: as §2

[9] = tested on: Klebsiella aerogenes DSM 30053; experiment: as above
How it was run: as §2

Escherichia coli IAI1 [10] = experiment: fold change of Cadaverine concentration vs plate DMSO controls (fold change (ratio)); higher = more amine produced, active = hit call of the paper (significant change in both replicates, either direction)
How it was run: as §2

[11] = tested on: Klebsiella aerogenes DSM 30053; experiment: as above
How it was run: as §2

[12] = tested on: Ruminococcus gnavus DSM 108212; experiment: fold change of 2-Phenylethylamine concentration vs plate DMSO controls (fold change (ratio)); higher = more amine produced, active = hit call of the paper (significant change in both replicates, either direction)
How it was run: as §2

Compound	growth [1]	growth (Escherichia coli IAI1 [2])	growth [3]	growth [4]	fold change of Histamine concentration [5]	fold change of Tryptamine concentration [6]	fold change of Tryptamine concentration [7]	fold change of Putrescine concentration (Escherichia coli IAI1 [8])	fold change of Putrescine concentration [9]	fold change of Cadaverine concentration (Escherichia coli IAI1 [10])	fold change of Cadaverine concentration [11]	fold change of 2-Phenylethylamine concentration [12]
CCOC(=O)NNc1nncc2ccccc12 [Todralazine hydrochloride] (20 µM)	0.521	1.14	1.04	1	0.967 (inactive)	0.506 (inactive)	0.955 (inactive)	1.02 (inactive)	0.984 (inactive)	1.04 (inactive)	1.01 (inactive)	1.03 (inactive)
CC(=O)Nc1c(I)c(NC(C)=O)c(I)c(C(=O)O)c1I [Diatrizoic acid dihydrate] (20 µM)	1.28	1.05	1.01	0.851	1.03 (inactive)	0.947 (inactive)	1.05 (inactive)	1.07 (inactive)	0.983 (inactive)	1.01 (inactive)	0.988 (inactive)	1.01 (inactive)
O=C(O)c1cc(=O)[nH]c(=O)[nH]1 [Orotic acid] (20 µM)	1.11	0.979	1.01	1.22	0.955 (inactive)	1.01 (inactive)	0.967 (inactive)	0.995 (inactive)	1.01 (inactive)	1.03 (inactive)	0.993 (inactive)	0.948 (inactive)
CN(C)[C@@H]1C(=O)C(C(N)=O)=C(O)[C@@]2(O)C(=O)C3=C(O)c4c(O)ccc(Cl)c4[C@@H](O)[C@H]3C[C@@H]12 [Demeclocycline hydrochloride] (20 µM)	0	0.0384	0.0385	0.802	0.107 (active)	0.0455 (active)	0.319 (active)	0.239 (active)	0.472 (active)	0.225 (active)	0.547 (active)	0.364 (active)
COc1ccc(Cl)cc1C(=O)NCCc1ccc(S(=O)(=O)NC(=O)NC2CCCCC2)cc1 [Glibenclamide] (20 µM)	1.19	1	1.04	1.04	0.91 (inactive)	1.03 (inactive)	1.06 (inactive)	0.96 (inactive)	0.964 (inactive)	0.909 (inactive)	1.03 (inactive)	1.09 (inactive)
CCN(CC)CC#CCOC(=O)C(O)(c1ccccc1)C1CCCCC1 (stereo not given) [Oxybutynin chloride] (20 µM)	1.01	0.971	1	0.917	1.01 (inactive)	1.01 (inactive)	0.977 (inactive)	1.01 (inactive)	1.02 (inactive)	0.909 (inactive)	1.01 (inactive)	1.01 (inactive)
CC1Cc2ccccc2N1NC(=O)c1ccc(Cl)c(S(N)(=O)=O)c1 (stereo not given) [Indapamide] (20 µM)	1.04	1.02	0.929	0.659	1 (inactive)	1.01 (inactive)	1.01 (inactive)	1 (inactive)	1 (inactive)	0.977 (inactive)	1 (inactive)	1.03 (inactive)
CC(C)(C)NCC(O)COc1cccc2c1CCC(=O)N2 (stereo not given) [Carteolol hydrochloride] (20 µM)	0.96	1.01	0.997	0.895	0.987 (inactive)	0.985 (inactive)	1.01 (inactive)	1.01 (inactive)	0.982 (inactive)	1 (inactive)	0.996 (inactive)	0.982 (inactive)
S=c1[nH]cnc2nc[nH]c12 [Mercaptopurine] (20 µM)	1.07	1.1	0.98	0.869	1.05 (inactive)	1.01 (inactive)	0.944 (inactive)	1.06 (inactive)	1 (inactive)	0.879 (inactive)	0.999 (inactive)	0.959 (inactive)
NS(=O)(=O)c1cc2c(cc1Cl)N=CNS2(=O)=O [Chlorothiazide] (20 µM)	1.05	1.06	1.03	0.966	1.05 (inactive)	0.97 (inactive)	0.998 (inactive)	1.05 (inactive)	1.03 (inactive)	0.97 (inactive)	1.01 (inactive)	1.01 (inactive)
O=c1[nH]c(=O)n([C@H]2C[C@H](O)[C@@H](CO)O2)cc1I [Idoxuridine] (20 µM)	0.856	1.02	1.04	0.871	1.03 (inactive)	1.25 (active)	1.05 (inactive)	1.18 (inactive)	1.02 (inactive)	0.982 (inactive)	1 (inactive)	1.08 (inactive)
COc1ccc2cc(CCC(C)=O)ccc2c1 [Nabumetone] (20 µM)	1	0.792	1.01	0.995	0.912 (inactive)	0.926 (inactive)	0.944 (inactive)	0.871 (inactive)	0.974 (inactive)	1.09 (inactive)	1.01 (inactive)	0.946 (inactive)
CC[C@@]1(O)C(=O)OCc2c1cc1n(c2=O)Cc2cc3c(CN(C)C)c(O)ccc3nc2-1 [Topotecan] (20 µM)	1.08	1.03	0.991	0.99	1.1 (inactive)	0.992 (inactive)	0.998 (inactive)	1.01 (inactive)	0.994 (inactive)	0.961 (inactive)	1 (inactive)	1.01 (inactive)
CCCNC(C)(C)C(=O)Nc1ccccc1C [Quatacaine] (20 µM)	1.01	0.991	0.979	0.952	1.01 (inactive)	1.01 (inactive)	1.05 (inactive)	0.994 (inactive)	1 (inactive)	0.951 (inactive)	0.997 (inactive)	1.04 (inactive)
Cc1cccn2c(=O)c(-c3nnn[nH]3)cnc12 [Pemirolast potassium] (20 µM)	0.934	0.984	0.975	0.807	1.03 (inactive)	1.02 (inactive)	1.01 (inactive)	0.994 (inactive)	1.01 (inactive)	0.992 (inactive)	1 (inactive)	1.04 (inactive)
O=C(CCNNC(=O)c1ccncc1)NCc1ccccc1 [Nialamide] (20 µM)	0.952	0.991	1.02	0.89	1.03 (inactive)	1.01 (inactive)	1 (inactive)	0.997 (inactive)	1 (inactive)	1.03 (inactive)	0.998 (inactive)	1.01 (inactive)
CCCCNC(=O)NS(=O)(=O)c1ccc(C)cc1 [Tolbutamide] (20 µM)	0.926	0.985	0.957	0.746	1.04 (inactive)	1.02 (inactive)	1.01 (inactive)	0.978 (inactive)	0.988 (inactive)	1 (inactive)	1 (inactive)	1.04 (inactive)
Nc1nc(=O)n([C@@H]2CS[C@H](CO)O2)cc1F [(-) Emtricitabine] (20 µM)	1.11	0.995	0.981	1.12	1.01 (inactive)	1.03 (inactive)	1.03 (inactive)	1.01 (inactive)	0.985 (inactive)	0.996 (inactive)	0.991 (inactive)	1.06 (inactive)
CCCC(CCC)C(=O)O [Valproic acid] (20 µM)	1.23	1.01	0.99	0.931	0.977 (inactive)	1.07 (inactive)	1.11 (inactive)	0.943 (inactive)	0.971 (inactive)	0.999 (inactive)	0.999 (inactive)	1.1 (inactive)
CN[C@@H]1CCc2[nH]c3ccc(C(N)=O)cc3c2C1 [Frovatriptan succinate] (20 µM)	1.12	0.98	0.991	1.01	1.05 (inactive)	0.957 (inactive)	0.964 (inactive)	1.03 (inactive)	1 (inactive)	1.03 (inactive)	0.984 (inactive)	0.945 (inactive)
C[C@@H](O)[C@H]1C(=O)N2C(C(=O)O)=C(S[C@@H]3CN[C@H](CNS(N)(=O)=O)C3)[C@H](C)[C@H]12 [Doripenem monohydrate] (20 µM)	0	0.00243	0.281	0.0314	0.193 (active)	0.0168 (active)	0.0858 (active)	0.954 (inactive)	0.467 (active)	2.1 (active)	1.08 (inactive)	0.0567 (active)
CN1C2CCCC1CC(NC(=O)c1nn(C)c3ccccc13)C2 (stereo not given) [Granisetron] (20 µM)	1.04	1.02	1.01	1.04	1.02 (inactive)	1.04 (inactive)	1.07 (inactive)	1.05 (inactive)	1 (inactive)	0.999 (inactive)	1.01 (inactive)	1.08 (inactive)
CCOC(=O)C1=C[C@@H](OC(CC)CC)[C@H](NC(C)=O)[C@@H](N)C1 [Oseltamivir phosphate] (20 µM)	0.866	0.987	1.01	1.01	1.03 (inactive)	1.05 (inactive)	1.03 (inactive)	1.02 (inactive)	1 (inactive)	1.03 (inactive)	1 (inactive)	1.05 (inactive)
CN(C)CCC(c1ccc(Cl)cc1)c1ccccn1 (stereo not given) [Chlorpheniramine maleate] (20 µM)	0.73	0.712	0.719	0.699	0.983 (inactive)	1.05 (inactive)	1.03 (inactive)	0.846 (inactive)	0.989 (inactive)	1.43 (active)	1 (inactive)	1.02 (inactive)
Clc1ccc(CCC(Cn2ccnc2)Sc2c(Cl)cccc2Cl)cc1 (stereo not given) [Butoconazole nitrate] (20 µM)	1.12	1.02	0.995	0.621	1.01 (inactive)	1.07 (inactive)	0.514 (active)	0.997 (inactive)	0.992 (inactive)	0.995 (inactive)	0.989 (inactive)	0.623 (active)
